The values that follow come from PubChem BioAssay AID588382 (National Center for Advancing Translational Sciences (NCATS), 2011).

The whole screen tested about 1,300 compounds, of which about 150 (12%) were called active. Roughly 30% stayed inconclusive and do not appear here. Only a selection was taken, and actives are over-represented in it overall. Unmarked numbers belong to inactive results. The call rests on the fitted dose curve; in most records, active means well fitted cell-killing curve with a large enough effect; inconclusive means small, poorly fitted or top-dose-only effect, or effect the other way; inactive means flat fitted curve, though single readings scatter.
On the % scale 0 is the no-effect control and ±100 the full control effect; potency means the concentration at half of the fitted maximal effect.

The nature of the assay: qHTS of small molecules that selectively kill Giardia lamblia: Hit Validation in HepG2 cytotox.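 Further: compound exposure lasted overnight at 37 deg C; nearly all actives have a fitted effect of over 55% in size.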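 On activity change, negative = cytotoxicity: viability measured as cellular ATP by ATPLite luminescence.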 To be noted: cell viability; Potency: HepG2 cytotoxicity; series mostly up to 38.3 µM; activity change, negative = cytotoxicity: at the top concentration. In a few lines:
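Counterscreen cytotoxicity: ATPLite luminescence (15 min, room temperature) measured in HepG2 cells exposed overnight at 37 deg C to pin-transferred compound (23 nL) after overnight pre-incubation.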
For orientation: Quantitative high-throughput screening tests each substance at several concentrations.
Turning to `O=C(Cc1ccc(-n2c(=O)c3sccc3n(CC(=O)Nc3ccccc3)c2=O)cc1)NCc1ccco1`, the “activity change, negative = cytotoxicity” value is 10.6%.

For the compound `C(=C\c1nc2ccccc2s1)/c1ccc2c(c1)OCO2`, the Potency was 2.07 µM (active). With `O=C(Cc1ccc(Cl)cc1)Nc1ncc([N+](=O)[O-])s1`, the “activity change, negative = cytotoxicity” value was -20.5%. Turning to `O=C(Nc1ccc(F)cc1)C1CCN(C(=O)c2ccc([N+](=O)[O-])cc2)CC1`, the “activity change, negative = cytotoxicity” value was -6.84%. For `Cc1cccc(NC(=O)CN2C(=O)S/C(=C\c3ccc(O)c([N+](=O)[O-])c3)C2=O)c1`, the “activity change, negative = cytotoxicity” value is 1.03%. As to `O=C(Nc1ccc(N2CCN(C(=O)c3ccc(Cl)cc3)CC2)cc1)c1ccc([N+](=O)[O-])o1`, the Potency was 3.29 µM (active). With `CCOc1cc(C=O)ccc1OCCn1c([N+](=O)[O-])cnc1C`, the “activity change, negative = cytotoxicity” value is 13.6%.

For the compound `CC(NC(=O)COc1cccnc1[N+](=O)[O-])c1ccc(Cl)cc1` (stereo not given), the “activity change, negative = cytotoxicity” value is 1.74%. For `Cn1nc(-c2ccc(F)cc2)nc2c(=O)n(C)c(=O)nc1-2`, the Potency is 2.61 µM (active). On to `O=[N+]([O-])c1ccc(CN2CCN(c3ccc(F)cc3)CC2)o1`, for which the “activity change, negative = cytotoxicity” value was 16.3%.

In the case of `O=C(NNC(=O)c1cc(-c2ccncc2)nc2ccccc12)c1ccccc1O`, the “activity change, negative = cytotoxicity” value is -18.8%. As to `Cc1ccc(NC(C)C(=O)N/N=C/c2ccc([N+](=O)[O-])s2)cc1` (stereo not given), the “activity change, negative = cytotoxicity” value was -20.4%. The same measure, in the same setting: under `O=[N+]([O-])c1cc(S(=O)(=O)Nc2cccc(Cl)c2)ccc1N/N=C/c1ccc(N2CCOCC2)cc1` stands 15.7%; under `O=[N+]([O-])c1ccc(/C=N/Nc2nc(N3CCCCC3)nc(N3CCCCC3)n2)o1`, -1.62%; under `CCc1cc(=O)oc2cc(C)cc(OCC(=O)NC3CCN(Cc4ccccc4)CC3)c12`, 4.04%. Consider `O=[n+]1c2c(n([O-])c3cc(Br)ccc31)CCC2`, for which the “activity change, negative = cytotoxicity” value was 22.2%.

For `Cn1cc([N+](=O)[O-])c(C(=O)Nc2sc3c(c2C#N)CCC3)n1`, the Potency was 2.33 µM (active).

With `COC(=O)N/N=C/c1ccc([N+](=O)[O-])s1`, the “activity change, negative = cytotoxicity” value was -20.9%.

`O=c1c2c([N+](=O)[O-])cc([N+](=O)[O-])cc2nc2ccccn12`: the “activity change, negative = cytotoxicity” value is 12.5%. Same read-out and setting: under `O=C(CSc1ccsc1[N+](=O)[O-])NCc1ccccc1` stands 23.3%. With `Cc1cccc(N2CCN(C(=S)Nc3ccc4nc(N5CCN(C)CC5)cc(C)c4c3)CC2)c1C`, the Potency was 4.65 µM (active).

As to `NC(=O)c1ccc(NC(=O)COc2ccc([N+](=O)[O-])cc2Cl)cc1`, the “activity change, negative = cytotoxicity” value is 15.1%. As to `O=C(Cc1c(F)cccc1Cl)Nc1ncc([N+](=O)[O-])s1`, the “activity change, negative = cytotoxicity” value is -17.9%. Same read-out and setting: under `Cc1cc(Nc2ccccc2)c2c([N+](=O)[O-])cc(C)c(C)c2n1` stands 9.04%; under `O=C(Nc1ccccc1N1CCOCC1)c1ccc([N+](=O)[O-])o1`, 20.1%; under `COc1ccc2c3n([n+]([O-])c2c1)CCN=C3c1ccc(C)cc1`, 6.07%. The same measure, in the same setting: under `Cc1ccc([C@@H]2CC=C(C(=O)O)[C@H](c3ccc(Cl)cc3)N2S(=O)(=O)c2ccc(C)cc2)cc1` stands 8.99%. Take `CC(C)C(=O)N1CCN(c2ccc(NC(=O)c3ccc([N+](=O)[O-])o3)cc2)CC1`: the Potency is 5.85 µM (active). With `Cc1cc2nc(-c3ccc[nH]c3=O)[nH]c2cc1C`, the Potency was 2.33 µM (active). In the case of `Cc1ccc(C2=NCCn3c2c2ccc(C(F)(F)F)cc2[n+]3[O-])cc1`, the “activity change, negative = cytotoxicity” value was 0.0948%. The same measure, in the same setting: under `O=[N+]([O-])c1ccc(Nc2ccccc2)c2nonc12` stands -5.06%; under `O=[N+]([O-])c1ncn(Cc2c(Cl)cccc2Cl)n1`, 13.7%.

For the compound `NCCCn1c(C(=O)c2ccc(Cl)cc2)c2ccc(C(F)(F)F)cc2[n+]1[O-]`, the “activity change, negative = cytotoxicity” value was 0.602%. As for `COc1cc2nc(N3CCCCC3)nc(NC3CCN(Cc4ccccc4)CC3)c2cc1OC`, the Potency is 2.93 µM (active). `CCOc1ccc(NC(=O)C(C)C(Cc2ccc(C)cc2)C(=O)O)cc1` (stereo not given): the “activity change, negative = cytotoxicity” value is 0.187%. As for `CCOC(=O)N=Nc1c2ccccc2c2nc3no[nH]c3nc12`, the Potency was 0.736 µM (active).

For `Cc1c[nH]c(=O)c([N+](=O)[O-])c1`, the “activity change, negative = cytotoxicity” value was 10.6%. On the same count and under the same terms, under `Cc1c(N=Nc2ccc(O)cc2)c(=O)n(-c2ccccc2)n1C` stands 6.28%; under `Cc1ccc(S(=O)(=O)N2[C@@H](c3ccccc3)C(C(=O)O)=CC[C@H]2c2cccc(Cl)c2)cc1`, 6.16%; under `O=C1CC(c2ccc(F)cc2)CC2=C1C(c1ccc([N+](=O)[O-])o1)Nc1ccccc1N2` (stereo not given), 0.0723%. With `CCN(CC)CCOC(=O)c1ccc(N/C=C(/C#N)c2nc(-c3cc4ccccc4oc3=O)cs2)cc1`, the “activity change, negative = cytotoxicity” value is -3.12%.

For `c1csc(-c2ccc(N3CCOCC3)nn2)c1`, the Potency was 6.56 µM (active). The same measure, in the same setting: under `Cc1ccc(NC(=O)c2ccc([N+](=O)[O-])o2)cc1S(=O)(=O)N1CCOCC1` stands 13.1 µM (active). Consider `Cc1cccc(N=Nc2c(C)c(C#N)c(O)[nH]c2=O)c1`, for which the “activity change, negative = cytotoxicity” value was 0.706%. The same measure, in the same setting: under `CC(=O)c1c(C)n([O-])c2ccccc2[n+]1=O` stands 10.7%.

Regarding `Cc1ccc(OCC(=O)Nc2cc(S(=O)(=O)N3CCOCC3)ccc2Cl)c([N+](=O)[O-])n1`, the “activity change, negative = cytotoxicity” value was 2.02%. Still for that read-out and setting: under `Cc1cc(C)cc(N=c2c([N+](=O)[O-])nn(-c3ccc(Cl)cc3)n2O)c1` stands 14.2%; under `O=[n+]1c2c(n([O-])c3cc(Br)ccc31)CCCC2`, 6.84%; under `COc1ccc(C(CNC(=O)c2oc3cc(Br)ccc3c2C)N2CCCCC2)cc1` (stereo not given), -8.83%.

Turning to `CN(C)/[N+]([O-])=N/Oc1ccc([N+](=O)[O-])cn1`, the “activity change, negative = cytotoxicity” value is 15%. For the compound `CCOC(=O)C1=C(C)N=c2s/c(=C\c3ccc(O)c([N+](=O)[O-])c3)c(=O)n2C1c1ccccc1OC` (stereo not given), the “activity change, negative = cytotoxicity” value is -5.81%. Regarding `CC1CCCN(C(=O)c2ccc([N+](=O)[O-])o2)C1` (stereo not given), the “activity change, negative = cytotoxicity” value is -11.8%. In the case of `CC(=NN1CC(=O)NC1=O)c1ccc([N+](=O)[O-])o1`, the “activity change, negative = cytotoxicity” value is -8.95%. For `CC1CC(C)C(=NNC(N)=O)C(C(O)CC2CCC(=O)NC2=O)C1` (stereo not given), the “activity change, negative = cytotoxicity” value was 7.19%. `COc1cc2c(cc1OC)-c1c(OC)c(OC)cc3ccnc(c13)C2=O`: the “activity change, negative = cytotoxicity” value is -4.96%.

Consider `CCOC(=O)C1=C(C)N=c2s/c(=C/c3cccc([N+](=O)[O-])c3O)c(=O)n2C1c1ccc(OC)cc1OC` (stereo not given), for which the “activity change, negative = cytotoxicity” value is 4.23%.

Turning to `O=C(Nc1ncc([N+](=O)[O-])s1)c1ccco1`, the “activity change, negative = cytotoxicity” value was -8.55%. Same read-out and setting: under `Cc1onc(-c2ccccc2)c1C(=O)N(Cc1ccccc1)C(C)C` stands 0.585%; under `O=[N+]([O-])c1ccc(/C=N/Nc2nc(-c3ccccc3)c3cc(Br)ccc3n2)o1`, 11%; under `CCN(CC)S(=O)(=O)c1cccc(N=Nc2c(O)c3ccccc3oc2=O)c1`, 3.89%.

Regarding `CCC1CCCCN1C(=O)c1ccc([N+](=O)[O-])o1` (stereo not given), the “activity change, negative = cytotoxicity” value is -13.7%. In the case of `CS(=O)(=O)N1CCN(c2ccc([N+](=O)[O-])c3cccnc23)CC1`, the “activity change, negative = cytotoxicity” value was 12.2%.

With `O=C(CNC(=O)c1ccccc1F)N/N=C/c1cc(Br)ccc1OCc1ccccc1`, the “activity change, negative = cytotoxicity” value was -8.87%. With `COCCn1c(C)cc(C(=O)COc2ccc(C)nc2[N+](=O)[O-])c1C`, the “activity change, negative = cytotoxicity” value was -1.94%. Same read-out and setting: under `O=[N+]([O-])c1ccc(NCc2ccccc2N2CCC(CO)CC2)nc1` stands 0.405%; under `CC(C)C(=O)NC(=S)Nc1ccc(S(=O)(=O)N2CCCC2)cc1`, 2.66%.

As for `COc1cc(/C=C/c2ccc3cccc(OC)c3n2)c(O)c([N+](=O)[O-])c1`, the “activity change, negative = cytotoxicity” value was -0.206%. Still for that read-out and setting: under `Nc1c(Cl)cc(C2=NCCn3c2c2ccccc2[n+]3[O-])cc1Cl` stands 0.209%. On to `CCN(c1ccccc1)S(=O)(=O)c1cccc(C(=O)OCc2nc3sc(C)c(C)c3c(=O)[nH]2)c1`, for which the “activity change, negative = cytotoxicity” value was 14.1%. For `COc1cccc([C@@H]2CC=C(C(=O)O)[C@H](c3cccc(Cl)c3)N2S(=O)(=O)c2ccc(C)cc2)c1`, the “activity change, negative = cytotoxicity” value was 1.31%. In the case of `O=S(=O)(Nc1cc(Sc2cccc3cccnc23)c(O)c2ccccc12)c1ccc(F)cc1`, the Potency was 4.65 µM (active).

As for `CCn1ncc([N+](=O)[O-])c1C(=O)Nc1nc2cccc(C)c2s1`, the “activity change, negative = cytotoxicity” value is -4.43%. With `Cc1oc2c(c1C(=O)N1CCOCC1)C(=O)c1ccccc1C2=O`, the Potency is 4.65 µM (active). `Cc1ccc(S(=O)(=O)N2[C@@H](c3ccccc3)C(C(=O)O)=CC[C@H]2c2ccc3c(c2)OCO3)cc1`: the “activity change, negative = cytotoxicity” value is 7.58%. Same read-out and setting: under `COc1ccc(-n2nc([N+](=O)[O-])c(=NCCc3cccc(C)c3)n2O)cc1` stands 5.18%; under `Cc1ccc(CNC(=O)c2ccc([N+](=O)[O-])o2)cc1`, -2.51%; under `CC(=O)NC(Cc1cccc(C)c1)C(=O)NC1CCN(c2ncccc2[N+](=O)[O-])CC1` (stereo not given), 1.07%.

Turning to `Cc1ccc(N=c2c([N+](=O)[O-])nn(-c3ccc4c(c3)OCCO4)n2O)cc1F`, the “activity change, negative = cytotoxicity” value was 2.9%. On the same count and under the same terms, under `C[C@@H]1CN([C@@H](C)CO)C(=O)c2cccc(NS(=O)(=O)c3cccs3)c2O[C@H]1CN(C)Cc1ccc(C(F)(F)F)cc1` stands 7.74%; under `Cc1cc2ccccn2c1C(=O)c1ccc([N+](=O)[O-])cc1[N+](=O)[O-]`, 12.4%; under `CC(C)CC(=O)NC(=S)NNC(=O)c1ccc([N+](=O)[O-])cc1`, -5.24%. Still for that read-out and setting: under `NC(=O)CCn1c(C(=O)c2cccc([N+](=O)[O-])c2)c2ccccc2[n+]1[O-]` stands 7.08%; under `O=[N+]([O-])c1nn(-c2ccc3c(c2)OCCO3)n(O)c1=NC1CCCCC1`, -2.04%; under `CC(=O)N1CCN(c2ccc(S(C)(=O)=O)cc2[N+](=O)[O-])CC1`, 14.8%. Consider `O=C(Nc1nnc(SCC(=O)N2CCOCC2)s1)c1ccccc1Cl`, for which the Potency was 2.07 µM (active).

As to `Cc1ccc(NC(=O)CN2C(=O)S/C(=C/c3ccc(O)c([N+](=O)[O-])c3)C2=O)cc1C`, the “activity change, negative = cytotoxicity” value is -3.32%. On the same count and under the same terms, under `N/C(=N\O)c1ccc([N+](=O)[O-])s1` stands 6.1%; under `COc1ccc(S(=O)(=O)N2CCN(C(=O)c3ccc([N+](=O)[O-])o3)CC2)cc1`, 1.33%. In the case of `COc1ccc(C(=S)NC2CCCCC2)cc1`, the “activity change, negative = cytotoxicity” value was 8.79%. The same measure, in the same setting: under `COc1ccc(-n2c(C)cc(C(=O)COc3ccc(C)nc3[N+](=O)[O-])c2C)cc1` stands 0.437%. Regarding `Cc1nn(-c2nc3ccccc3[nH]2)c(=O)c2ccccc12`, the Potency is 2.07 µM (active). Same read-out and setting: under `Cc1cccc(N2CCN(C(=S)Nc3ccc4nc(N5CCN(C)CC5)cc(C)c4c3)CC2C)c1` (stereo not given) stands 18.5 µM (active). Same read-out and setting: under `O=C(Nc1ccc2[nH]ccc2c1)c1ccccc1` stands 4.14 µM (active).

For `O=C(N/N=C\c1ccc([N+](=O)[O-])s1)c1cncc(Br)c1`, the Potency was 7.36 µM (active). As to `OC(COc1cccc2ccccc12)CN1CCN(c2ccc(Cl)cc2)CC1` (stereo not given), the “activity change, negative = cytotoxicity” value is -21.8%.
